Results as given in PMC5540273 (PLoS ONE, 2017).

Columns and labels:
Settings in all cases: concentration: 1 μM, replicates: in singlicate; n = 1
[1] = tested on: EPHA4
[2] = tested on: EPHA5
[3] = tested on: EPHA6
[4] = tested on: EPHA7
[5] = tested on: EPHA8
[6] = tested on: EPHB1
[7] = tested on: EPHB2
[8] = tested on: EPHB3
[9] = tested on: EPHB4
[10] = tested on: EPHB6
[11] = tested on: ERBB2
[12] = tested on: ERBB3
[13] = tested on: ERBB4
[14] = tested on: T1, ERK1
T1 construct: gene MAPK3

[15] = tested on: T2, ERK2
T2 construct: gene MAPK1

[16] = tested on: T3, ERK3
T3 construct: gene MAPK6

[17] = tested on: T4, ERK4
T4 construct: gene MAPK4

[18] = tested on: T5, ERK5
T5 construct: gene MAPK7

[19] = tested on: T6, ERK8
T6 construct: gene MAPK15

[20] = tested on: ERN1
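Also: KINOMEscan kinase panel screen.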

Structure (SMILES) | %Inh [1] [%] | %Inh [2] [%] | %Inh [3] [%] | %Inh [4] [%] | %Inh [5] [%] | %Inh [6] [%] | %Inh [7] [%] | %Inh [8] [%] | %Inh [9] [%] | %Inh [10] [%] | %Inh [11] [%] | %Inh [12] [%] | %Inh [13] [%] | %Inh [14] [%] | %Inh [15] [%] | %Inh [16] [%] | %Inh [17] [%] | %Inh [18] [%] | %Inh [19] [%] | %Inh [20] [%]
O=C1NC(=O)C(N2CCc3ccccc32)=C1c1ccccc1Cl [SB-373598] | 24 | 0 | 18 | 18 | 36 | 9 | 0 | 14 | 20 | 31 | 26 | 0 | 0 | 17 | 0 | 23 | 11 | 0 | 0 | 13
Cc1cccc(-c2cc(Nc3ccncc3)c3ccccc3n2)n1 [GSK223675] | 0 | 0 | 0 | 0 | 0 | 4 | 0 | 0 | 0 | 25 | 0 | 0 | 26 | 0 | 0 | 0 | 25 | 0 | 0 | 13
O=C(Nc1n[nH]c2nc(-c3nccs3)c(Br)cc12)C1CCCC1 [SB-742609] | 25 | 0 | 20 | 10 | 14 | 0 | 0 | 26 | 10 | 46 | 0 | 0 | 0 | 10 | 2 | 0 | 100 | 0 | 60 | 12
Clc1cc(Cl)cc(Nc2ccnc(Nc3cc(Cl)cc(Cl)c3)n2)c1 [GSK175726] | 8 | 0 | 13 | 8 | 17 | 1 | 19 | 10 | 28 | 19 | 22 | 0 | 36 | 0 | 0 | 14 | 20 | 0 | 0 | 13
O=C(Nc1ccccc1)Nc1cccc(Oc2ccc3nccn3n2)c1 | 0 | 0 | 0 | 0 | 0 | 0 | 3 | 0 | 10 | 9 | 38 | 53 | 0 | 0 | 0 | 0 | 0 | 0 | 0 | 0
COc1ccccc1CNC(=O)c1cc(C(=O)c2ccccc2C)c[nH]1 [GSK364507] | 5 | 0 | 0 | 8 | 19 | 25 | 0 | 6 | 20 | 11 | 21 | 0 | 30 | 0 | 2 | 4 | 13 | 0 | 0 | 0
COc1cc2ncn(-c3cc(OCC4CCCO4)c(C(N)=O)s3)c2cc1OC (centres unmarked) [GSK204607] | 7 | 0 | 1 | 0 | 3 | 24 | 0 | 0 | 27 | 23 | 0 | 20 | 0 | 2 | 0 | 20 | 0 | 0 | 0 | 0
COc1ccc(C2=C(Nc3cccc(C(=O)O)c3)C(=O)NC2=O)cc1 [SB-390765] | 21 | 7 | 16 | 0 | 10 | 5 | 9 | 20 | 9 | 19 | 0 | 0 | 0 | 0 | 7 | 19 | 1 | 10 | 7 | 21
Cc1c(Cn2ccn3c(=O)cc(N4CCOCC4)nc23)cccc1C(F)(F)F [GSK2289044] | 6 | 0 | 0 | 0 | 0 | 21 | 0 | 5 | 9 | 0 | 0 | 0 | 0 | 0 | 0 | 0 | 0 | 0 | 0 | 3
COc1cc2nccc(Nc3ccc(NC(=O)c4ccc(C)cc4)c(O)c3)c2cc1OC.Cl [GW440132] | 0 | 0 | 3 | 2 | 5 | 6 | 0 | 12 | 10 | 19 | 14 | 0 | 9 | 0 | 2 | 13 | 3 | 0 | 1 | 29
